The text below walks through data of PubChem BioAssay (NCI).

Compounds without any hit were thinned out: in the full panel of roughly 83,000, 20% have a hit.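 In brief: 96-well plates, 48 h treatment, single concentration, percent growth endpoint.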 Unmarked numbers belong to inactive results. Activity calls are given as the source filed them. Rule for the calls: active = growth percent below 10; inactive = the rest.

Some test systems named below: NCI-H23 lung; NCI-H226 lung; NCI-H322M lung; HOP-62 NSCLC; NCI-H460 lung; HOP-92 NSCLC; NCI-H522 lung; A549/ATCC NSCLC; 786-0 renal; COLO 205 colon; DU-145 prostate; K-562 leukemia; MALME-3M melanoma; MDA-MB-231 breast; RXF 393 renal; SF-268 CNS; SF-295 CNS; SF-539 CNS; UACC-257 melanoma; M14 melanoma.
Common to all, as to assay: NCI-60 one-dose screen, 48 h (100 = growth as untreated, 0 = no growth, -100 = all killed)
Holding throughout (details): 10 µM unless noted

Take `COc1ccc(NC2=C(Br)C(=O)C(C)=C(C)C2=O)cc1OC`: the growth in the experiment on NCI-H23 lung was 89.8%; with NCI-H226 lung it was 88.2%; with NCI-H322M lung, 106%; with HOP-62 NSCLC it was 104%; in the experiment on NCI-H460 lung it was 101%; in the experiment with HOP-92 NSCLC it was -60.8% (active). Further, the growth in the experiment on NCI-H522 lung is 89.6%; in the experiment with A549/ATCC NSCLC, 98.7%; with 786-0 renal, 106%; with COLO 205 colon, 125%; in the experiment with DU-145 prostate, 109%; in the experiment on K-562 leukemia it was -7.89% (active). In addition, the growth is 117% in the experiment on MALME-3M melanoma; 33.3% in the experiment with MDA-MB-231 breast; 104% in the experiment with RXF 393 renal; 95.3% with SF-268 CNS; 94.4% with SF-295 CNS; 101% with SF-539 CNS. In addition, the growth in the experiment with UACC-257 melanoma is 96%; in the experiment with M14 melanoma, 104%.

As to `COC(=O)CCCNCCCn1ccc2cc(NCc3cccc(-c4ccccc4)c3C)ccc21`, the growth in the experiment with NCI-H23 lung is 61.9%; in the experiment with NCI-H226 lung, 69.7%; in the experiment with NCI-H322M lung, 97.6%; in the experiment on HOP-62 NSCLC, 81.9%; in the experiment on NCI-H460 lung it was 81.8%; in the experiment on HOP-92 NSCLC, 22.3%. Moreover, the growth was 91.7% with NCI-H522 lung; 84.9% in the experiment with A549/ATCC NSCLC; 74.2% in the experiment on 786-0 renal; 64.4% in the experiment on COLO 205 colon; 86.2% with DU-145 prostate; -1.36% (active) with K-562 leukemia. For the same molecule, the growth in the experiment with MALME-3M melanoma is 75.2%; in the experiment on MDA-MB-231 breast it was 68.3%; with RXF 393 renal it was 71.9%; in the experiment on SF-268 CNS, 82.9%; in the experiment on SF-295 CNS it was 64.5%; with SF-539 CNS, 77.8%. Besides, the growth is 81.6% with UACC-257 melanoma and 68.1% in the experiment with M14 melanoma.

Regarding `CC(Nc1ncnc2ccc(-c3cnc4cnccn34)cc12)c1ccccc1` (stereo not given), the growth is 54.8% in the experiment on NCI-H23 lung; 46.9% in the experiment on NCI-H226 lung; 26.4% with NCI-H322M lung; 68.8% in the experiment on HOP-62 NSCLC; 61% in the experiment on NCI-H460 lung; 27.1% with HOP-92 NSCLC. In addition, the growth was 27.3% with NCI-H522 lung; 37.6% in the experiment with A549/ATCC NSCLC; 47.9% in the experiment on 786-0 renal; 81% with COLO 205 colon; 37.4% in the experiment with DU-145 prostate; 48.3% with K-562 leukemia. Also, the growth in the experiment with MALME-3M melanoma is 58%; in the experiment with MDA-MB-231 breast, 64.3%; with RXF 393 renal, 46.6%; with SF-268 CNS, 67.7%; with SF-295 CNS it was 50.5%; in the experiment with SF-539 CNS it was 66%. Also, the growth with UACC-257 melanoma was 75.4%; in the experiment with M14 melanoma, 77.8%.

For the molecule `CN(C)CCNc1ccc2ncc(C#Cc3cncc(C(=O)Nc4ccc(CN5CCN(C)CC5)c(C(F)(F)F)c4)c3)n2n1`, the growth is -62.4% (active) in the experiment with NCI-H23 lung; 33.4% in the experiment with NCI-H226 lung; 6.14% (active) with NCI-H322M lung; -37.2% (active) in the experiment on HOP-62 NSCLC; 9.62% (active) in the experiment on NCI-H460 lung; -4.93% (active) with HOP-92 NSCLC. The growth in the experiment with NCI-H522 lung was -61.8% (active); in the experiment with A549/ATCC NSCLC it was 29.1%; in the experiment with 786-0 renal, 4.34% (active); in the experiment on COLO 205 colon, -32.3% (active); in the experiment with DU-145 prostate it was 18.9%; with K-562 leukemia it was 2.29% (active). In addition, the growth is 17.4% in the experiment with MALME-3M melanoma; -18.2% (active) with MDA-MB-231 breast; -75.1% (active) in the experiment with RXF 393 renal; -50.9% (active) with SF-268 CNS; 45.2% in the experiment on SF-295 CNS; -71.8% (active) with SF-539 CNS. Besides, the values for the growth with UACC-257 melanoma and with M14 melanoma were 74.9% and 54.1%, respectively.

Take `COCCOc1ccc2ncc(C#Cc3cncc(C(=O)Nc4ccc(CN5CCN(C)CC5)c(C(F)(F)F)c4)c3)n2n1`: the growth with NCI-H23 lung was -48.7% (active); with NCI-H226 lung, -12.7% (active); with NCI-H322M lung it was 18.7%; in the experiment on HOP-62 NSCLC, 18.4%; in the experiment on NCI-H460 lung, 0.556% (active); with HOP-92 NSCLC, -44.1% (active). Also, the growth in the experiment with NCI-H522 lung was -56.4% (active); in the experiment on A549/ATCC NSCLC, 10.3%; in the experiment with 786-0 renal, -15.3% (active); in the experiment with COLO 205 colon, -32.7% (active); in the experiment with DU-145 prostate, 7.72% (active); with K-562 leukemia, -18% (active). The growth was -72.3% (active) in the experiment on MALME-3M melanoma; -28.5% (active) in the experiment with MDA-MB-231 breast; -91.2% (active) in the experiment on RXF 393 renal; -19.6% (active) with SF-268 CNS; 31% in the experiment with SF-295 CNS; 8.57% (active) in the experiment on SF-539 CNS. The growth is 28.1% with UACC-257 melanoma and -90.5% (active) in the experiment with M14 melanoma.

With `COc1ccc(-c2nc(C#N)c(N3CCC(S(=O)(=O)N4CCOCC4)CC3)o2)cc1`, the growth in the experiment on NCI-H23 lung was 94.5%; with NCI-H226 lung, 93.9%; in the experiment with NCI-H322M lung, 97.2%; in the experiment with HOP-62 NSCLC, 99.2%; in the experiment with NCI-H460 lung it was 103%; in the experiment with HOP-92 NSCLC it was 99.3%. Further, the growth in the experiment on NCI-H522 lung is 89.5%; in the experiment on A549/ATCC NSCLC, 98.1%; in the experiment with 786-0 renal it was 94.2%; with COLO 205 colon, 111%; in the experiment with DU-145 prostate, 100%; in the experiment on K-562 leukemia it was 98.8%. Moreover, the growth with MALME-3M melanoma was 107%; in the experiment on MDA-MB-231 breast, 95.1%; in the experiment with RXF 393 renal, 108%; in the experiment on SF-268 CNS, 94.2%; in the experiment with SF-295 CNS, 102%; in the experiment on SF-539 CNS, 97.5%. Further, the growth with UACC-257 melanoma and in the experiment with M14 melanoma was 109% throughout.

Take `O=C(O)CC1CCN(c2ccc3nnc(Cl)n3n2)CC1`: the growth is 93.9% with NCI-H23 lung; 98.7% in the experiment with NCI-H226 lung; 96.2% with NCI-H322M lung; 93.3% in the experiment with HOP-62 NSCLC; 108% with NCI-H460 lung; 96.2% in the experiment on HOP-92 NSCLC. The growth is 96% in the experiment with NCI-H522 lung; 103% with A549/ATCC NSCLC; 100% in the experiment with 786-0 renal; 107% in the experiment on COLO 205 colon; 107% in the experiment with DU-145 prostate; 105% in the experiment on K-562 leukemia. Besides, the growth with MALME-3M melanoma is 102%; with MDA-MB-231 breast, 112%; in the experiment on RXF 393 renal, 109%; with SF-268 CNS, 100%; with SF-295 CNS it was 102%; in the experiment on SF-539 CNS, 102%. The results for the growth with UACC-257 melanoma and with M14 melanoma were 109% and 94.6%, respectively.

For the molecule `CN1CCN(CCNc2nc(-c3cccc(NS(=O)(=O)c4cccc5c(N(C)C)cccc45)c3)cs2)CC1`, the growth in the experiment with NCI-H23 lung is 51.9%; in the experiment with NCI-H226 lung it was 66.3%; in the experiment with NCI-H322M lung it was 85.8%; in the experiment with HOP-62 NSCLC it was 82%; with NCI-H460 lung it was 70.7%; in the experiment with HOP-92 NSCLC it was 39.7%. Further, the growth with NCI-H522 lung is 69.4%; in the experiment with A549/ATCC NSCLC, 69.6%; in the experiment with 786-0 renal, 60.8%; in the experiment on COLO 205 colon, 85.6%; with DU-145 prostate it was 81.8%; in the experiment on K-562 leukemia, 10.6%. The growth in the experiment on MALME-3M melanoma is 44%; in the experiment on MDA-MB-231 breast, 64.8%; in the experiment with RXF 393 renal, 61.6%; with SF-268 CNS, 82.7%; in the experiment on SF-295 CNS, 42.6%; in the experiment on SF-539 CNS it was 68.1%. The results for the growth in the experiment with UACC-257 melanoma and in the experiment on M14 melanoma were 53.9% and 62.9%, respectively.
